From PubChem BioAssay
Compounds with a hit are over-represented: about 3.2% of the library has one in this group of screens.
Tau fluor counter: counter-screen for tau fibril formation inhibitors | actives 0.93% (n = 280,000) | tau K18 P301L Alexa594 fluorescence, heparin fibrillization | Potency, µM (titrated, usually from 57.7 µM), inactives show at the highest dose activity change, negative = decrease; further: nearly all actives have a fitted effect of over 55% in size
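Human tau K18 P301L (15 uM unlabeled, 0.24 uM Alexa 594-labeled) in 100 mM sodium acetate pH 7 with 20 uM heparin, 6 hr at 37 C. ThT 30 uM added, 1 hr ambient; Alexa 594 FP and total fluorescence read at 555/632 nm.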
RGS12 GoLoco inh: RGS12 GoLoco-Gai1 interaction inhibition. P63096. Gai1:RGS12 GoLoco peptide FP, rhodamine, 10 min. actives 0.44% (n = 230,000). AID 880. Potency, µM (top dose mostly 61.6 µM), for inactives: at the highest dose activity, negative = inhibition, most hits filed as inhibitors; active means well fitted inhibition curve with a large enough effect, not every such curve was filed as active; inactive means no such curve, though single readings can be large or run the other way; further: nearly all actives have a fitted effect of over 30% in size
Target sequence (P63096 whole entry, looked up): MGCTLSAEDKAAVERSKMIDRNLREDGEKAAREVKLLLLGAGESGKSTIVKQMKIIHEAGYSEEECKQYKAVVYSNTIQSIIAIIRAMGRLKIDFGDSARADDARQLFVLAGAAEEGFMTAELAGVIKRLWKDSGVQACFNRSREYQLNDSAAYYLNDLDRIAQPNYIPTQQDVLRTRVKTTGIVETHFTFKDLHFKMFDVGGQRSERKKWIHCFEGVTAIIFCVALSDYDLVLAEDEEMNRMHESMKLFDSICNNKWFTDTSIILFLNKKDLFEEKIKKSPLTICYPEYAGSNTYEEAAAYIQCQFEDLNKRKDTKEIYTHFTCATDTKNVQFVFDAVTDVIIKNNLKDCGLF
Tau fibril FP: blocks human tau fibril formation measured by polarization; actives 0.39% (n = 280,000); P10636; K18 P301L tau heparin fibrillization, Alexa594 FP, 6 h; Potency, µM (highest dose often 57.7 µM), for inactives: top-dose activity, negative = inhibition, hits mostly inhibitors; AID 1468; further: nearly all actives have a fitted effect of over 55% in size
Target sequence (P10636 561-689 P618L limits assumed): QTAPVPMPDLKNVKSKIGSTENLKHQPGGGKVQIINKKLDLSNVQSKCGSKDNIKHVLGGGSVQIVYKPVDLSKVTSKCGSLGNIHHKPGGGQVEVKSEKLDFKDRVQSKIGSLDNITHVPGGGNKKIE
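Steps: dispense K18 P301L tau (15 uM plus 0.24 uM Alexa 594 tracer, final) in pH 7 sodium acetate; add compound; add heparin (20 uM final); incubate 6 hr, 37 C; add ThT (30 uM final); after 1 hr ambient, read FP.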
TR SRC2 fluor cs: Texas Red fluorescence interference in TRb-SRC2 counter-screen. Potency, µM (top dose mostly 106 µM), inactives show at the highest dose fluorescence change, negative = quenching. AID 1479. TRb/SRC2 Texas Red total fluorescence interference. actives 0.29% (n = 280,000); active means well fitted curve in either direction with a large enough effect; inconclusive means small, poorly fitted or top-dose-only effect
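Flags fluorescent or light-absorbing compounds by total fluorescence, S + 2P, at 555 nm excitation and 632 nm emission. Mixture: 20 nM Texas Red SRC2 peptide, 0.6 uM human TRb LBD, 1 uM T3, 5% DMSO; compound exposure 5 h at ambient temperature.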
Tau fibril ThT: blocks human tau fibril formation measured by thioflavin T | P10636 | recombinant tau K18 P301L (four-repeat tau fragment), heparin-induced fibrillization, ThT fluorescence | Potency, µM (titrated, usually from 57.4 µM), without a hit: at the top dose activity, negative = inhibition, actives largely listed as inhibitors | actives 2.1% (n = 270,000); further: nearly all actives have a fitted effect of over 55% in size
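Aggregation was driven by heparin (20 uM final) acting on recombinant tau […] bearing P301L in 100 mM sodium acetate pH 7; fibrils were detected with Thioflavin T.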
TRb SRC2 PPI: inhibitors of human thyroid hormone receptor beta-SRC2 interaction. actives 0.065% (n = 280,000). Potency, µM (top dose mostly 106 µM), for inactives: at the highest dose activity change, negative = inhibition, usual class: inhibitors. TRbeta-SRC2 peptide binding, fluorescence polarization; receptor liganded with 1 µM T3. P10828;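 further: plate controls were bound peptide for no effect and peptide without receptor for full effect; nearly all actives have a fitted effect of over 50% in size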
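TRb LBD 0.6 uM + Texas Red SRC2 peptide 20 nM, 1 uM T3, Tris buffer w/ 5% DMSO; compound pinned, 5 h RT; FP read ex 555/em 632; normalized to unbound and bound controls.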
* = called active by the depositor; ? = inconclusive; . = not tested or not shown; [ ] = remark or other dose. Unless noted, the call rests on the fitted dose curve; in most records, active means well fitted curve in the direction sought with a large enough effect; inconclusive means small, poorly fitted or top-dose-only effect, or another doubt; inactive means no such curve, though single readings can be large; an effect the other way counts as inactive or inconclusive. Unless noted, on the % scale 0 is the no-effect control and ±100 the full control effect; potency means the concentration at half of the fitted maximal effect.

SMILES	Tau fluor counter	RGS12 GoLoco inh	Tau fibril FP	TR SRC2 fluor cs	Tau fibril ThT	TRb SRC2 PPI
Cc1ccc(-c2onc(C)c2C)cc1S(=O)(=O)N1CCCCC1	-19%	.	6%	-2%	-8%	2%
S=C(N=Nc1ccccc1)NNc1ccccc1	20µM*[quencher]	8%	?	-7%	25µM*	4%
CCCn1c(-c2ccc(F)cc2)nc2c(NCCN3CCSCC3)nc(C)nc21	-8%	10%	-3%	0%	-2%	5%
COC(=O)c1ccc(Cn2c(SCc3ccc(F)cc3)nc3ccncc32)cc1	-9%	.	3%	8%	1%	3%
CC1CCN(S(=O)(=O)c2ccc3nc(Nc4cccc(F)c4)ccc3c2)CC1	?	.	13µM*	-1%	21%	9%
c1csc(-c2cn3ccc4ccccc4c3n2)c1	-26%	5%	-48%	0%	10µM*	1%
CCC1(c2ccc(OC)cc2)NC(=O)N(C)C1=O (stereo not drawn)	.	.	.	5%	.	-5%
CCc1ccc(-c2nc3cc(NC(=O)c4cc5ccccc5cc4OC)ccc3o2)cc1	-4%	.	6%	-15%	2%	3%
CCCC[C@H](NC(C)=O)C(=O)N[C@H]1CC(=O)NCCCC[C@@H](C(N)=O)NC(=O)[C@H](Cc2c[nH]c3ccccc23)NC(=O)[C@H](CCCN=C(N)N)NC(=O)[C@@H](Cc2ccccc2)NC(=O)[C@H](Cc2cnc[nH]2)NC1=O	.	.	.	4%	.	-3%
Cc1nc2ccn(Cc3ccco3)c(=O)c2cc1C(=O)NCc1ccc(Cl)cc1	-15%	.	-7%	5%	?	1%
CN1CCSc2ccc(C(=O)Nc3cccc(F)c3)cc21	22µM*[quencher]	-4%	?	-2%	?	9%
COc1ccc2[nH]c3c(N4CCN(Cc5ccc6c(c5)OCO6)CC4)ncnc3c2c1	20µM*[quencher]	.	?	-4%	?	-10%
CCOc1ccc(N/C=C/C(=O)c2ccccc2)c([N+](=O)[O-])c1	?	5%	-9%	5%	1.4µM*	-11%
Nc1cc(N2CCCCC2)c(Cl)cc1[N+](=O)[O-]	?	-4%	-2%	-2%	13µM*	6%
COc1ccc2[nH]c(C)c(CCN(Cc3cccs3)C(=S)Nc3ccc(F)cc3)c2c1	7.9µM*[quencher]	1%	-2%	0%	?	-14%
COc1ccc(CCNC(=O)Cc2cccs2)cc1	-12%	13%	1%	-1%	-13%	0%
Cc1ccc2nc(SCC(=O)Nc3ccc4c(c3)CCC4)[nH]c2c1	6%	87%	2%	-1%	?	0%
O=C1OC(c2ccccc2)=C/C1=C/N1CCCCC1	-28%	2%	?	-2%	28µM*	-16%
O=C(Nc1ccc(O)cc1)/C(=C\C=C\c1ccccc1)NC(=O)c1ccccc1	18µM*[quencher]	9%	-6%	-3%	?	1%
CCN(CC)c1ccc(NC(=O)COCc2cc(-c3ccc4c(c3)OCO4)on2)c(C)c1	?	.	10%	-13%	2.8µM*	1%
Cc1ccc(-n2ncc3c(Nc4cccc(C(F)(F)F)c4)ncnc32)cc1C	?	.	10µM*	29%	15%	?
COc1ccc(OC)c(NC(=O)CSc2ccc(-c3sc(C)nc3C)nn2)c1	-16%	.	-6%	-1%	?	2%
O=c1[nH]c(SCc2cccc([N+](=O)[O-])c2)nc2nc[nH]c12	.	4%[14.2 µM]	.	.	.	.
Cc1nc(NC(=O)c2ccccc2)sc1-c1csc(N)n1	?	0%	-3%	-7%	13µM*	6%
Cn1cc([N+](=O)[O-])c(C(=O)N/N=C\c2c[nH]c3ccccc23)n1	-12%	5%	0%	-3%	?	5%
